High-throughput results deposited in PubChem BioAssay by several laboratories.
EBV LMP1 NFkB: Epstein-Barr LMP1 NF-kappaB reporter inhibition | 350,000 tested, 0.69% active | LMP1-induced NF-kappaB luciferase reporter cells, luminescence | inhibition, % at 12.5 µM; in the data active means inhibition above about 41%
697 NFkB inh: lowers PMA/ionomycin-induced NF-kB signal in 697 B cells | 697 B-cell NF-kB luciferase reporter, 16 h | inhibition, % at 4 µM | 330,000 tested, 0.33% active; in the data active means inhibition above about 35%
Gli-Sufu antag: antagonists of Gli-Sufu signaling; inhibition, % at 5 µM; 340,000 tested, 0.74% active; AID 588413; Sufu-KO-LIGHT fibroblasts, Gli luciferase reporter luminescence;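 active means inhibition above about 55%, limit read from the data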
MITF TRPM1 inh: inhibitors of MITF-driven TRPM1 promoter in melanoma cells | inhibition, % at 12.5 µM | SK-MEL-5 TRPM1 promoter luciferase, 24 h | 330,000 tested, 0.83% active;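 active means mean inhibition across replicates of 60% or more, whatever share of single replicates reaches that level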
Jurkat NFkB inh: lowers PMA/ionomycin-induced NF-kB signal in Jurkat cells; PMA/ionomycin-induced NF-kB luciferase reporter, luminescence; inhibition, % at 4 µM; 330,000 tested, 0.53% active; in the data active means inhibition above about 50%
Shn3 inh set2: reduces Shn3 3'UTR luciferase signal in osteoblasts; Clone20 osteoblast Shn3 3'UTR firefly luciferase, 24 h; inhibition, % at 12.5 µM; 360,000 tested, 0.52% active;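 active means mean inhibition of at least 75% with every replicate also reaching 75%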
Gli-Sufu confirm: confirmation of Gli-SUFU pathway antagonists | shares compounds with Gli-Sufu antag | Sufu-KO-LIGHT cells, Gli luciferase reporter, luminescence | inhibition, % at 5 µM | 2,500 tested, 40% active | AID 602428;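 active means mean inhibition at 5 µM reaching about 45%, limit read from the data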
Gli cytotox: cytotoxic in Gli-SUFU antagonist counter-screen. shares compounds with Gli-Sufu antag. Sufu-KO-LIGHT cells cytotoxicity, ATP luminescence. cytotoxicity, % at 5 µM. 2,500 tested, 32% active;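 active means mean cytotoxicity at 5 µM above about 25%, limit read from the data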;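 further: cells exposed to compound overnight for roughly 16 to 18 hours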
Wnt3a cs: inhibits Wnt3a reporter, counter-screen for Gli-SUFU antagonists. AID 651995. 2,500 tested, 20% active. shares compounds with Gli-Sufu antag. inhibition, % at 6.25 µM. Wnt-LIGHT cells, Wnt3a-driven luciferase reporter, luminescence;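 active means mean inhibition above about 25%, limit read from the data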
Hits are given with their value; . = inactive; / = no result given. The list is not random: actives were taken first. Their share in the collection is about 2.3%.

SMILES	EBV LMP1 NFkB	697 NFkB inh	Gli-Sufu antag	MITF TRPM1 inh	Jurkat NFkB inh	Shn3 inh set2	Gli-Sufu confirm	Gli cytotox	Wnt3a cs
CCOC(=O)C1(CCOc2ccccc2)CCN(Cc2cc(OC)c3c(c2)OCO3)CC1	.	.	.	.	.	.	.	.	.
Cc1ccc(NC(=O)Cc2nn(C)c(=O)c3ccccc23)cc1F	.	.	67	.	.	.	66	29	.
O=C(COc1ccc2ccccc2c1)NNC(=O)c1ccccc1	.	.	.	.	.	.	.	.	.
CC1(C)CC(=O)C2=C(C1)Nc1ccccc1NC2c1cccs1 (stereo not drawn)	.	.	58	.	.	.	.	.	.
COc1ccc(-n2nnnc2SCC(=O)Nc2nnc(C)s2)cc1	.	.	59	.	.	.	.	.	.
CC(C)OCCCNc1ncnc2c1[nH]c1ccccc12	.	.	64	.	.	.	59	40	.
COc1cc2c(cc1OC)C(C(=O)Nc1ccccc1N1CCN(C)CC1)C1c3ccccc3CCN1C2=O (stereo not drawn)	.	.	56	.	.	.	.	.	.
CC(NC(=O)c1ccccc1Cl)C1CC2CCC1C2 (stereo not drawn)	.	.	.	.	.	.	/	/	/
CCOC(=O)C1(CCc2ccccc2)CCN(Cc2cc(OC)c(OC)cc2OC)CC1	.	.	60	.	.	.	.	.	.
O=C(Nc1ccccc1)c1ccc(-c2ccc(Br)cc2)o1	.	.	.	.	.	.	/	/	/
CCOc1ccc(CNC(=O)CCCn2ccc3cc(S(=O)(=O)N4CCCC4)ccc32)cc1	.	.	.	.	.	.	/	/	/
Fc1ccc(-c2cn(-c3ccccc3)c3[n+]2CCS3)cc1	.	.	.	.	.	.	/	/	/
COc1ccc(/C=C/C2=CCN(Cc3ccc(OC)cc3)CC2)cc1	.	.	.	.	.	.	.	.	.
CCOc1cccc(C(c2c(C)n(C)n(-c3ccccc3)c2=O)c2c(C)n(C)n(-c3ccccc3)c2=O)c1OC	.	.	.	/	.	.	/	/	/
Cc1ccc(C(=O)O)cc1NC(=O)Nc1ccc2c(c1)OCO2	.	.	56.1	.	.	.	.	.	.
C=Cn1cc[n+](CC(=O)c2ccc(-c3ccccc3)cc2)c1	.	.	.	.	.	.	.	.	.
COC(=O)CCC(=O)N(C)CC1CCCN(CCc2cccc(C(F)(F)F)c2)C1 (stereo not drawn)	.	.	56	.	.	.	.	.	.
Cc1cccc2c1Sc1ccc(Cl)cc1CC2N1CCNCC1 (stereo not drawn)	/	.	.	/	.	/	/	/	/
COc1ccc(-c2cn(-c3ccc(Br)cc3)c3[n+]2CCS3)cc1	.	.	74.5	.	.	.	76.3	.	60.8
Cc1ccc(S(=O)(=O)NCC2CCCO2)cc1 (stereo not drawn)	.	.	/	.	.	.	/	/	/
CCOc1ncccc1C(=O)N1CCN(c2cc(Cl)ccc2C)CC1	.	.	.	.	.	.	.	54	.
CCc1ccc(-c2cc(C)no2)cc1S(=O)(=O)NCCCN1CCN(c2ccccc2)CC1	.	.	.	.	.	.	.	29	.
CCOc1ccc(Nc2nc3c(C)cccc3cc2C#N)cc1	.	.	.	.	.	.	/	/	/
CCNc1nc2c(c(=O)[nH]c(=O)n2C)n1CC(C)C	.	.	.	.	.	.	/	/	/
COc1cccc(C(=O)Nc2cc([N+](=O)[O-])ccc2N2CCN(C)CC2)c1	.	.	.	.	.	.	.	.	.
SMILES	EBV LMP1 NFkB	697 NFkB inh	Gli-Sufu antag	MITF TRPM1 inh	Jurkat NFkB inh	Shn3 inh set2	Gli-Sufu confirm	Gli cytotox	Wnt3a cs
Cc1cc(NC(=O)COC(=O)c2ccc([N+](=O)[O-])cc2Cl)no1	.	.	.	.	.	.	/	/	/
C/C(=N\Nc1ccc(Cl)c(C(=O)O)c1)c1ccccn1	.	.	.	.	.	.	/	/	/
O=C(COC(=O)CCCSc1nc2ccccc2[nH]1)NC(=O)NC1CCCC1	.	.	.	.	.	.	.	.	.
CC(C)(C)[C@H]1COC(=O)[C@H](NC(=O)OCC2c3ccccc3-c3ccccc32)C/C=C\C[C@@H](CC(=O)N(CCO)Cc2ccccc2)C(=O)N1	.	.	58.4	.	.	.	52.0	.	.
O=C(CSc1nnnn1-c1ccccc1)N1CCc2ccccc2C1	.	.	.	.	.	.	/	/	/
CC(C)COc1cccc(C(=O)Nc2ccc(CN3CCOCC3)cc2)c1	.	.	.	.	.	.	.	.	.
NC(N)=NN=C(c1ccc(F)cc1)c1ccc(C(F)(F)F)cc1	.	/	57	103	/	.	.	50	.
c1ccc2c(c1)nc1sccn12	.	.	.	.	.	.	/	/	/
COCCNC(=O)CCn1nc(-c2ccc(Cl)cc2)c2ccccc2c1=O	.	.	.	.	.	.	.	.	.
Cc1ccc(NC(=O)c2cc(C)n(-c3ccccc3)c2C)cc1	.	.	.	.	.	.	/	/	/
COc1ccc(-c2[nH]ncc2/C=C(\C#N)C(=O)NC2CC2)cc1	.	.	.	.	.	.	/	/	/
CN(C)S(=O)(=O)NCCNc1ccc(C(F)(F)F)cc1[N+](=O)[O-]	.	.	98	.	.	.	.	.	.
COc1ccc(S(=O)(=O)N2CCC(C(=O)NCCc3ccc4c(c3)OCO4)CC2)cc1	.	.	.	.	.	.	/	/	/
CCN(CC)S(=O)(=O)c1ccc(OCC(=O)NC2CCS(=O)(=O)C2)c([N+](=O)[O-])c1 (stereo not drawn)	.	.	.	.	.	.	/	/	/
CCCCc1nc2cc(C(=O)N3CCN(c4nc(C)cnc4C)CC3)ccc2o1	.	.	.	.	.	.	/	/	/
Cc1cc(Nc2ccccc2)nc(NCc2ccccc2)n1	.	.	68.2	.	.	.	58.5	32.8	25.3
CN(/N=C\c1ccc(O)c(O)c1)c1nc(-c2ccccc2)cc(-c2ccccc2)n1	.	.	90	.	.	92	82	26	89
COc1cc(OC)cc(-c2cc3nc(C)c(CCC(=O)O)c(C)n3n2)c1	52.7	/	60.8	/	/	.	64.3	.	90.4
Cc1cc2nc(NC(=O)C3(C)CCCN(C(C)C)C3)[nH]c2cc1C (stereo not drawn)	/	/	/	/	/	.	/	/	/
COc1cc(/C=N/NC(=O)c2ccncc2)ccc1OC(=O)c1ccco1	.	.	.	.	.	.	/	/	/
COc1cc(C(=O)Nc2ccc3c(c2)nc(C)n3C)cc(OC)c1OC	.	.	.	.	.	.	/	/	/
CCc1ccc(S(=O)(=O)c2cn(C)c3cc(OC)c(OC)cc3c2=O)cc1	.	.	.	.	.	.	/	/	/
CCN(Cc1ccncc1)C(=O)C1CCN(S(=O)(=O)c2cccs2)CC1	.	.	99	.	.	.	.	.	.
COc1ccc(NC(=O)c2cccc3cccnc23)cc1S(N)(=O)=O	.	.	.	.	.	.	/	/	/
COC(=O)c1cc(C(=O)N2CCN(c3ccccc3OC)CC2)cc([N+](=O)[O-])c1	.	.	.	.	.	.	.	50	.
